Measurements: PubChem BioAssay (NCATS)
Inconclusive results are not listed. Entries that show only a call come without a potency. Active and inactive are the calls of the source. Calls follow the shape of the dose curve; as a rule, active = well fitted cell-killing curve with a large enough effect; inconclusive = small, poorly fitted or top-dose-only effect; inactive = flat fitted curve, though single readings scatter.

assay: Cell Viability - LYMP2-007 (AID 979); details: LYMP2-007 lymphoblastoid cell viability; series mostly up to 92.2 µM;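 also: cells exposed to compound for 24 h before reading; nearly all actives have a fitted effect of over 60% in size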
Description: NIH Chemical Genomics Center [NCGC]
NIH Molecular Libraries Screening Centers Network [MLSCN]
National Institutes of Environmental Health Sciences [NIEHS]
National Toxicology Program [NTP]
We have developed a 1536-well cell-based assay for quantitative high throughput screening (qHTS) against a number of cell lines to determine in vitro cytotoxicity of small molecules. This particular assay uses a human lymphoblastoid cell line (LYMP2-007) purchased from Coriell Institute for Medical Research.
NCGC Assay Protocol Summary:
The CellTiter-Glo luminescent cell viability assay (Promega) is a homogeneous method to measure the number of viable cells in culture. The end point readout of this assay is based on quantitation of intracellular ATP, an indicator of metabolic activity, using the luciferase reaction. Luciferase catalyzes the oxidation of beetle Luciferin to oxyluciferin and light in the presence of ATP. The luminescent signal is proportional to amount of ATP present.
Using the CellTiter-Glo luminescent cell viability assay, the amount of cellular ATP was measured in the lymphoblastoid cell line with complete culture medium following compound treatment for 24 hours. The assay was performed in opaque white Kalypsys 1536-well plates. In the screen, tetraoctylammonium bromide was used as positive control. Library compounds were measured for their ability to cause acute toxicity in the cell line, as reflected by a decrease in intracellular ATP levels, in a concentration-dependent manner. […] AC50 values were determined from concentration-response data modeled with the standard Hill equation.
qHTS protocol for CellTiter Glo lymphoblastoid cellular assay
[Step] [Parameter] [Value] [Description]
1. Reagent; 5 uL; 2500 lymphoblastoid cells/well
2. Time; 5 hr; 37 C incubation
4. Controls; 23 nL; Tetraoctylammonium bromide 6.4pM to 92 uM
5. Time; 24 hr; 37 C incubation
6. Reagent; 5 uL; CellTiter Glo reagent
7. Time; 30 min; Room Temperature
8. Detection; Luminescence; Viewlux plate reader
Keywords: cell viability, cytotoxicity, lymphoblastoid cell line, luminescence, NTPHTS, NTPHTS_NCGC, NIEHS, DSSTox, MLSMR, MLSCN, NIH Roadmap, qHTS, NCGC
Potency is read from the fitted curve at half-maximal effect.

| Compound | Potency |
| --- | --- |
| O=C(N[C@H](CO)[C@H](O)c1ccc([N+](=O)[O-])cc1)C(Cl)Cl | inactive |
| CC[C@H](C)C(=O)O[C@H]1C[C@@H](C)C=C2C=C[C@H](C)[C@H](CC[C@@H]3C[C@@H](O)CC(=O)O3)[C@H]21 | inactive |
| CC1=NN(c2ccccc2)C(=O)C1 | inactive |
| NNC(=O)c1ccncc1 | inactive |
| NC(N)=NC(N)=NCCc1ccccc1 | inactive |
| O=C(O)c1cc(=O)[nH]c(=O)[nH]1 | inactive |
| CCc1cc(C(N)=S)ccn1 | inactive |
| Cc1cc(NS(=O)(=O)c2ccc(N)cc2)no1 | inactive |
| N=C(N)c1ccc(OCCCCCOc2ccc(C(=N)N)cc2)cc1 | 39.8 µM (active) |
| CN(C)c1ccc(C(=C2C=CC(=[N+](C)C)C=C2)c2ccc(N(C)C)cc2)cc1 | 2.51 µM (active) |
| Cc1ccnc2c1NC(=O)c1cccnc1N2C1CC1 | inactive |
| Cc1nnc(NS(=O)(=O)c2ccc(N)cc2)s1 | inactive |
| Cc1noc(NS(=O)(=O)c2ccc(N)cc2)c1C | inactive |
| C[C@]12C=CC(=O)C=C1CC[C@@H]1[C@@H]2C(=O)C[C@@]2(C)[C@H]1CC[C@]2(O)C(=O)CO | inactive |
| Cc1ncc([N+](=O)[O-])n1CCO | inactive |
